Test results as given in PubChem BioAssay (NCATS).
Inconclusive results are not listed. The source made the active and inactive calls. The call rests on the fitted dose curve; in most records, active means well fitted inhibition curve with a large enough effect; inconclusive means small, poorly fitted or top-dose-only effect; inactive means flat fitted curve, though single readings scatter.

Legend:
Test in all cases: qHTS profiling for inhibitors of Plasmodium falciparum proliferation (AID 504749); further: nearly all actives have a fitted effect of over 60% in size
Conditions in all cases: P. falciparum in erythrocytes, SYBR Green DNA, 72 h; series mostly up to 28.7 µM
CP268 = tested on: CP268
How it was run: (§1)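 Infected RBCs, 0.3% parasitemia/2.5% Hct final; cpd 72 h, 37 C, 5% CO2; lysis buffer with saponin/triton/SYBR Green I, o/n RT dark; FI 485/535; norm. to artemisinin (0.29 uM) and DMSO.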

CP269 = tested on: CP269
How it was run: as §1

CP286 = tested on: CP286
How it was run: as §1

CP291 = tested on: CP291
How it was run: as §1

CP297 = tested on: CP297
How it was run: as §1

CP305 = tested on: CP305
How it was run: as §1

CP315 = tested on: CP315
How it was run: as §1

CP325 = tested on: CP325
How it was run: as §1

CP329 = tested on: CP329
How it was run: as §1

CP335 = tested on: CP335
How it was run: as §1

DFO2036 = tested on: DFO2036
How it was run: as §1

DIV14 = tested on: DIV14
How it was run: as §1

DIV17 = tested on: DIV17
How it was run: as §1

DIV30 = tested on: DIV30
How it was run: as §1

Dd2 = tested on: Dd2
How it was run: as §1

ECU = tested on: ECU
How it was run: as §1

FAB9 = tested on: FAB9
How it was run: as §1

GB4 = tested on: GB4
How it was run: as §1

HB3 = tested on: HB3
How it was run: as §1

ICS = tested on: ICS
How it was run: as §1

Measured: Potency

CCCCOc1cc(C(=O)OCCN(CC)CC)ccc1N
inactive: CP268 | CP269 | CP286 | CP291 | CP297 | CP305 | CP315 | CP325 | CP329 | CP335 | DFO2036 | DIV14 | DIV17 | DIV30 | Dd2 | ECU | FAB9 | GB4 | HB3 | ICS

CC(C)(C)NCC(O)COc1ccc(NC(=O)NC2CCCCC2)cc1 (stereo not drawn)
inactive: CP268 | CP269 | CP286 | CP291 | CP297 | CP305 | CP315 | CP325 | CP329 | CP335 | DFO2036 | DIV14 | DIV17 | DIV30 | Dd2 | ECU | FAB9 | GB4 | HB3 | ICS

CC(=O)CCC(=O)O
inactive: CP268 | CP269 | CP286 | CP291 | CP297 | CP305 | CP315 | CP325 | CP329 | CP335 | DFO2036 | DIV14 | DIV17 | DIV30 | Dd2 | ECU | FAB9 | GB4 | HB3 | ICS

O=S(=O)(O)NC1CCCCC1
inactive: CP268 | CP269 | CP286 | CP291 | CP297 | CP305 | CP315 | CP325 | CP329 | CP335 | DFO2036 | DIV14 | DIV17 | DIV30 | Dd2 | ECU | FAB9 | GB4 | HB3 | ICS

Cc1cc(CC(=O)O)n(C)c1C(=O)c1ccc(Cl)cc1
inactive: CP268 | CP269 | CP286 | CP291 | CP297 | CP305 | CP315 | CP325 | CP329 | CP335 | DFO2036 | DIV14 | DIV17 | DIV30 | Dd2 | ECU | FAB9 | GB4 | HB3 | ICS

Cc1cccc(Nc2cc(Cl)nc(SCC(=O)O)n2)c1C
inactive: CP268 | CP269 | CP286 | CP291 | CP297 | CP305 | CP315 | CP325 | CP329 | CP335 | DFO2036 | DIV14 | DIV17 | DIV30 | Dd2 | ECU | FAB9 | GB4 | HB3 | ICS

NCCNCCNCCN
inactive: CP268 | CP269 | CP286 | CP291 | CP297 | CP305 | CP315 | CP325 | CP329 | DFO2036 | DIV14 | DIV17 | DIV30 | Dd2 | ECU | FAB9 | GB4 | HB3 | ICS

O=C(O)c1ccccc1O
inactive: CP268 | CP269 | CP286 | CP291 | CP305 | CP315 | CP325 | CP329 | CP335 | DFO2036 | DIV14 | DIV17 | DIV30 | Dd2 | ECU | FAB9 | GB4 | HB3 | ICS

CCOC(=O)c1ccc(O)cc1
inactive: CP268 | CP269 | CP286 | CP291 | CP297 | CP305 | CP315 | CP325 | CP329 | CP335 | DFO2036 | DIV14 | DIV17 | DIV30 | Dd2 | ECU | FAB9 | GB4 | HB3 | ICS
